# According to PubChem BioAssay (NCATS):
# Several values for one entry are separate records, joined by “and”; a condition that tells them apart may be missing. Equal values may be shown once. Results filed as inconclusive are left out. A call without a number means that no potency is given here. Unmarked numbers belong to inactive results. Activity calls are given as the source filed them. Calls come from the whole dose curve; as a rule, active = well fitted inhibition curve with a large enough effect; inconclusive = small, poorly fitted or top-dose-only effect; inactive = flat fitted curve, though single readings scatter. Residues, ends and D or L forms follow the SMILES beside them.
# Test system: Zika virus NS2B-NS3 protease
# Test: Primary screen GU AMC qHTS for Zika virus inhibitors (AID 1347154); note: nearly all actives have a fitted effect of over 70% in size
# Conditions: Zika NS2B-NS3 unlinked protease, AMC fluorogenic substrate; series mostly up to 54.1 µM
# Excerpt: Avindra Nath, Ph.D., National Institute of Neurological Disorders and Stroke (NINDS), Bethesda, MD
# Radhakrishnan Padmanabhan, Ph.D., Georgetown University (GU), Washington D.C.
# Zika Virus causes congenital defects, including microcephaly and is associated with Guillain-Barre syndrome, eningoencephalitis and myelitis in infected adult. […] Using a target-based approach, we hope to establish a screening paradigm to uncover novel, cell-active NS2B-NS3 protease (Zika Virus) specific inhibitors from NCATS' collection of small molecules using qHTS.
# Early Translation Branch (ETB)
# National Center for Advancing Translational Sciences (NCATS), Rockville, MD
# National Institute of Health (NIH), Bethesda, Maryland
# Padmanabhan lab provided the NS2B hydrophilic domain and NS3 protease domain in a noncovalent complex used for the unlinked assay. Control compound aprotinin is obtained from Thermo Scientific (#78432; Waltham, Massachusetts). NS2B-NS3 AMC substrate (Bz-Nle-Lys-Arg-Arg-AMC; Nle-KRR-AMC) purchased from Bachem (#I-1995; Torrance, CA). Ac-VKTGKR-AMC purchased from Genscript or Bachem, Ac-FAAGKR-AMC purchased from Genscript, Ac-GLVKRR-AMC purchased from Genscript, Ac-LKKR-AMC purchased from Genscript.
# GU AMC unlinked NS2B-NS3 protease qHTS protocol
# Briefly, 3 microL of Zika virus unlinked NS2B-NS3 protease (25 nM for linked final concentration), in assay buffer (10 mM Tris-HCl pH 8.0 with 0.01% Tween 20) was dispensed into a 1,536-well solid-bottom black plate (Greiner Bio One, Monroe, NC). […] Plates were then read immediately on a ViewLux High-throughput CCD imager (PerkinElmer, Waltham, MA) equipped with standard UV fluorescence optics (340(30) nm excitation, 450(20) nm emission) then incubated (room temperature, protected from light) for 15 minutes (~20% conversion). The change in fluorescence intensity over the 15-minute reaction period was normalized against no-inhibitor and no-enzyme controls and the resulting percent inhibition data were fitted to a 4-parameter Hill equation. Aprotinin was used as the intraplate control.
# Potency is the fitted concentration of half-maximal effect.
SMILES,Potency,"activity change, negative = inhibition"
C[C@@](N)(C(=O)O)c1ccc(S(=O)(=O)O)cc1,inactive,–
CCCN=C(N)NCCC[C@H](N)C(=O)O,inactive,–
COC(=O)[C@@H]1[C@@H]2C[C@H]3c4[nH]c5ccccc5c4CCN3C[C@@H]2CC[C@@H]1O,inactive,–
O=S(=O)(c1cccc2cnccc12)N1CCNCC1,inactive,–
C[C@@H](CCc1ccc(O)cc1)NCCc1ccc(O)c(O)c1,inactive,–
O[C@@H](c1ccccc1)C1CCN(CCc2ccccc2)CC1,inactive,–
COc1ccc([N+](=O)[O-])c2c1CCN2C(=O)CC[C@H](N)C(=O)O,inactive,–
CCCCCCCC(=O)O[C@H](CC(=O)O)C[N+](C)(C)C,inactive,–
CCC(N)(C(=O)O)c1ccc(C(=O)O)cc1 (stereo not given),inactive,–
CC[C@@H](C)[C@@H](CO[C@@H](Cc1ccccc1)C(=O)N[C@@H](CCS(C)(=O)=O)C(=O)OC(C)C)NC[C@@H](N)CS,inactive,–
COC(=O)C1=C(C)NC(C)=C(C(=O)NCCCN2CCC(c3ccccc3)(c3ccccc3)CC2)C1c1ccc([N+](=O)[O-])cc1 (stereo not given),inactive,–
CCN(CC)CCCCC1CCN(CC(=O)N2c3ccccc3C(=O)Nc3cccnc32)CC1,inactive,–
CC(CCCCC(=O)Nc1ccc(C(F)(F)F)cc1)NCCc1cnc[nH]1 (stereo not given),inactive,–
CCCCCCCCCCCCC/C=C/[C@@H](O)[C@H](CO)N(C)C,–,11% [at 6.83 µM] and 6.76% [at 6.83 µM]
CC1=C(\C=C/C(C)=C/C=C\C(C)=C\C(=O)O)C(C)(C)CCC1,inactive,–
O=C(c1c(O)c2ccc(Cl)cc2[nH]c1=O)C1CC1,inactive,–
NC(CC(=O)Nc1ccc(Oc2cc(F)c(F)cc2Br)cc1)C(=O)O (stereo not given),inactive,–
CCCCc1nn(-c2ccccc2C(F)(F)F)c(=O)n1Cc1ccc(-c2ccccc2S(=O)(=O)NC(=O)c2sccc2C)cc1,21.2 µM (active),–
CCC(=O)O[C@H](CC(=O)O)C[N+](C)(C)C,inactive,–
CC[C@@H](C)[C@H]1O[C@]2(CC[C@@H]1C)C[C@@H]1C[C@H](C/C=C(/C)[C@H](O[C@@H]3C[C@H](OC)[C@H](O[C@@H]4C[C@H](OC)[C@@H](O)[C@H](C)O4)[C@H](C)O3)[C@@H](C)/C=C\C=C3CO[C@@H]4[C@H](O)C(C)=C[C@@H](C(=O)O1)[C@]34O)O2 (tested in a mixture with another compound),inactive,–

SMILES,Potency,"activity change, negative = inhibition"
Cc1cc(C(=O)O)ccc1[C@H](N)C(=O)O,inactive,–
CC(C)SC(=N)N,inactive,–
CCCCC/C=C/C=C1/C(=O)C=C[C@@H]1C/C=C\CCCC(=O)O,–,2.18% [at 6.83 µM]
Cc1ccc(S(=O)(=O)NCc2ccccc2)cc1,inactive,–
COc1cc(N)c(Cl)cc1C(=O)OCCCN1CCCCC1,inactive,–
Cn1cnc2nc(NCCO)nc(NCc3ccccc3)c21,inactive,–
CCCCCCCC/C=C\CCCCCCCC(=O)N[C@@H](CO)Cc1ccc(O)cc1,inactive,–
CC(=O)NCC(=O)N[C@H](CCC(=O)O)C(=O)O (HELM PEPTIDE1{[ac].G.[dE]}$$$$V2.0),inactive,–
O=C1C=CC(=O)C2=C1C1c3ccccc3C2c2ccccc21,inactive,–
c1ccc(Oc2nc(NC3CCCCC3)c3[nH]cnc3n2)cc1,inactive,–
CC1(C)CO[C@H](CC(=O)O)CN1,inactive,–
COc1cccc(NC(=O)/C=C\c2ccc(Cl)cc2)c1,inactive,–
Clc1ccc(-c2nc3sccn3c2/C=N/OCc2ccc(Cl)c(Cl)c2)cc1,inactive,–
C[C@@]12CCC[C@H]1C1CC[C@H]3C[C@H](O)CC[C@]3(C)C1CC2 (stereo not given in full),inactive,–
NC(C(=O)O)c1ccc(P(=O)(O)O)cc1 (stereo not given),inactive,–
O=c1ccn([C@@H]2O[C@H](COP(=O)(O)O)[C@@H](O)[C@H]2O)c(=O)[nH]1,inactive,–
NS(=O)(=O)c1cccc2c1c([N+](=O)[O-])cc1[nH]c(=O)c(=O)[nH]c12,inactive,–
N[C@H](C(=O)O)c1nn[nH]n1,inactive,–
C[C@H](CCC(=O)O)C1CC[C@H]2C3CC[C@@H]4C[C@H](O)CC[C@]4(C)C3C[C@H](O)[C@]12C (stereo not given in full),inactive,–
COc1cc2c(cc1OC)C(c1ccc(N)cc1)=NNC(=O)C2,inactive,–
